The values that follow come from the supplement of paper PMC11732987, “Enantioselective OTUD7B fragment discovery through chemoproteomics screening and high-throughput optimisation” (Communications Chemistry, 2025).

Values without a mark were called inactive.

Common to all, as to assay: log2 ratio of Biotin-Ahx-Ub-VS probe labelling (fragment/DMSO); higher = less target engagement (more negative = stronger competition), active = hit call of the paper (q ≤ 0.05, log2 ratio ≤ -1)
Conditions in all cases: compound concentration: 200 uM; treatment time: 3 h

One test concerns the target T1, OTUD6B (UniProt Q8N6M0).
T1 sequence (whole entry): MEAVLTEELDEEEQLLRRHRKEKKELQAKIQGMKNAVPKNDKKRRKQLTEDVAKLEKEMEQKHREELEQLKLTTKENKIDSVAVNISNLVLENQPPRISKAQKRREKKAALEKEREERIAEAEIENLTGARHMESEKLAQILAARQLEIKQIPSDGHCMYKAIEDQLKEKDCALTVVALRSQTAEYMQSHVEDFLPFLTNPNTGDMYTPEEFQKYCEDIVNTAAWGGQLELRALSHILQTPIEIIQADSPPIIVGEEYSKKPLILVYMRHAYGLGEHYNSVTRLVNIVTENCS
Summed up:
(§1)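 The table lists average log2 ratios of fragment over vehicle, from an unpaired t-test on global-median-normalised Spectronaut label-free quantities. Proteins with ≥2 unique peptides were used. Samples were HEK293T lysate (495 µg) treated in triplicate with fragment at 200 µM or vehicle for 3 h, then with Biotin-Ahx-Ub-VS (0.5 µM final) for 1 h, with labelled DUBs NeutrAvidin-enriched and run by diaPASEF LC-MS/MS.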

The next test has as its target T2, OTUD7B (UniProt Q6GQQ9).
T2 sequence (whole entry): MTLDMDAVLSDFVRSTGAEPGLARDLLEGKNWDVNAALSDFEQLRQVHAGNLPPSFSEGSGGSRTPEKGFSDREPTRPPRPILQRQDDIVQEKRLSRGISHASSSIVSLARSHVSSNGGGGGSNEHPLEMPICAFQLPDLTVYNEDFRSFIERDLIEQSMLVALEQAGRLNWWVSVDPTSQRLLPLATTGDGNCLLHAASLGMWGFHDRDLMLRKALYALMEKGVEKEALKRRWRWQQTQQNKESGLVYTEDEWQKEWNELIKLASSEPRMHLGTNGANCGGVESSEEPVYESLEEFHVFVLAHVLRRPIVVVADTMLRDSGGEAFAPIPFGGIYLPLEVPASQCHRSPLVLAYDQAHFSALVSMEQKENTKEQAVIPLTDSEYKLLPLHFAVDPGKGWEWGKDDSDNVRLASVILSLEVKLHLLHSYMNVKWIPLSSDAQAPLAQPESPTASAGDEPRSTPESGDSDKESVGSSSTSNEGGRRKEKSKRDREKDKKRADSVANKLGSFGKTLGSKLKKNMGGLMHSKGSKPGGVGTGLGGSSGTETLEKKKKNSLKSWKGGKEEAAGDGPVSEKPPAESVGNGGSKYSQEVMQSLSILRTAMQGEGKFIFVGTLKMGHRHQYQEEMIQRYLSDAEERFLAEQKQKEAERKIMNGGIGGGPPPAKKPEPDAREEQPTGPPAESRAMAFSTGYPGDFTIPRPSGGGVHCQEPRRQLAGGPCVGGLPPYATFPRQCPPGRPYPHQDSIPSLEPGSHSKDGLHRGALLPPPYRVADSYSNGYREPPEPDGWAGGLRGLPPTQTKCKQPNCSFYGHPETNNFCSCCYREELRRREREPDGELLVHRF
Summed up: as §1

A further test addresses PRPF8 (UniProt Q6P2Q9). Summed up: as §1
The next test has as its target T3, PSMD7 (UniProt P51665).
T3 sequence (whole entry): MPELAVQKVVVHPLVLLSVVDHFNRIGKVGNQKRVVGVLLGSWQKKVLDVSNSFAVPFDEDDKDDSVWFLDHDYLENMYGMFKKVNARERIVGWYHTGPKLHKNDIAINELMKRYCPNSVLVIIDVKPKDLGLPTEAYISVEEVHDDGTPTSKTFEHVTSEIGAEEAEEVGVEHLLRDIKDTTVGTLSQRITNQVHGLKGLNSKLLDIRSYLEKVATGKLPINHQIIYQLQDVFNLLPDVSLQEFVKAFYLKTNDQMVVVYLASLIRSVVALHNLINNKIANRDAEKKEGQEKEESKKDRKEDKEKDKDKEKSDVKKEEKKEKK
Summed up: as §1

Another test has as its target UCHL1 (UniProt P09936). Summed up: as §1
For the next test, the target named is T4, UCHL3 (UniProt P15374).
T4 sequence (whole entry): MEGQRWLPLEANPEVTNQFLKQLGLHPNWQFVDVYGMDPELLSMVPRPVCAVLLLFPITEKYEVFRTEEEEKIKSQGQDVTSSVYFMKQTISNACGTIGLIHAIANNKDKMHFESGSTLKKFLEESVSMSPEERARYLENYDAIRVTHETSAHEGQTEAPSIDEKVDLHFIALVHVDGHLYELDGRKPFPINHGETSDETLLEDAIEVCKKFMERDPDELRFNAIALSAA
Summed up: as §1

A further test concerns the target T5, UCHL5 (UniProt Q9Y5K5).
T5 sequence (whole entry): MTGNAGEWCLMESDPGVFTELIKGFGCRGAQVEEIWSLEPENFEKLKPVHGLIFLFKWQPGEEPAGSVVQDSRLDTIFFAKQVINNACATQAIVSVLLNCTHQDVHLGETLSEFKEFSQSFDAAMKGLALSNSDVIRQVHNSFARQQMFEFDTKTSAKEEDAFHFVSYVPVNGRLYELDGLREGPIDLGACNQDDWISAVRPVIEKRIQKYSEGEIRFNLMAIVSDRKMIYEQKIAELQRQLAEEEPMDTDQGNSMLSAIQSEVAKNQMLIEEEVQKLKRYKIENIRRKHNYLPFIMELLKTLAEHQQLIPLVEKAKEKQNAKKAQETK
Summed up:
as §1

A further test deals with USP10 (UniProt Q14694). Summed up:
as §1

A further test addresses T6, USP15 (UniProt Q9Y4E8).
T6 sequence (whole entry): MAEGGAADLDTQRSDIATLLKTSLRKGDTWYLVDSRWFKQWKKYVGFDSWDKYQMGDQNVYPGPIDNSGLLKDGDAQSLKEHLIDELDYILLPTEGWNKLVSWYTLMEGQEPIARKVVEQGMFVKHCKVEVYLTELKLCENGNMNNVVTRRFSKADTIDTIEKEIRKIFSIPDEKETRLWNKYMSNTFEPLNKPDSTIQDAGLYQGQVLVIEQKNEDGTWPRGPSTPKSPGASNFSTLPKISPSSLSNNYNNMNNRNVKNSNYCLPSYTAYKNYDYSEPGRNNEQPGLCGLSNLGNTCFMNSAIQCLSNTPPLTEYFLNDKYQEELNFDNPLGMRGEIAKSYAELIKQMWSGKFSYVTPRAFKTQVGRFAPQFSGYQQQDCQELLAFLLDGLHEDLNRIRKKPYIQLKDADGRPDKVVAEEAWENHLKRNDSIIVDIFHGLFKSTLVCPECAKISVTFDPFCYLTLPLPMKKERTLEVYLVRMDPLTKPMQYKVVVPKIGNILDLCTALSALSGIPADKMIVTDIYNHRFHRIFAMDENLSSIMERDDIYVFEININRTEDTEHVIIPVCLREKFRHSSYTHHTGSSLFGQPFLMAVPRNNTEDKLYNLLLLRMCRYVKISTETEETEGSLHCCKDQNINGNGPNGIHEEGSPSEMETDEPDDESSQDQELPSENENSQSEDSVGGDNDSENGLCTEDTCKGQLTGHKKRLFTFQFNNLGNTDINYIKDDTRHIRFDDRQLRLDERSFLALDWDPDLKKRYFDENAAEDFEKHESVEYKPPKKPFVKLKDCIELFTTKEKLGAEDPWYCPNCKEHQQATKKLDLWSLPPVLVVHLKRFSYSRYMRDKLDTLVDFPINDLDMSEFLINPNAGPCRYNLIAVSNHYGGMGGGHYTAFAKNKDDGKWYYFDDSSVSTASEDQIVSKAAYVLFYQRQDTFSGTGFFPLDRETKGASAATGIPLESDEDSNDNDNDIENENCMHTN
Summed up: as §1

For another test, the target named is USP16 (UniProt Q9Y5T5). Summed up: as §1
USP16, sequence (Q9Y5T5 whole entry, looked up): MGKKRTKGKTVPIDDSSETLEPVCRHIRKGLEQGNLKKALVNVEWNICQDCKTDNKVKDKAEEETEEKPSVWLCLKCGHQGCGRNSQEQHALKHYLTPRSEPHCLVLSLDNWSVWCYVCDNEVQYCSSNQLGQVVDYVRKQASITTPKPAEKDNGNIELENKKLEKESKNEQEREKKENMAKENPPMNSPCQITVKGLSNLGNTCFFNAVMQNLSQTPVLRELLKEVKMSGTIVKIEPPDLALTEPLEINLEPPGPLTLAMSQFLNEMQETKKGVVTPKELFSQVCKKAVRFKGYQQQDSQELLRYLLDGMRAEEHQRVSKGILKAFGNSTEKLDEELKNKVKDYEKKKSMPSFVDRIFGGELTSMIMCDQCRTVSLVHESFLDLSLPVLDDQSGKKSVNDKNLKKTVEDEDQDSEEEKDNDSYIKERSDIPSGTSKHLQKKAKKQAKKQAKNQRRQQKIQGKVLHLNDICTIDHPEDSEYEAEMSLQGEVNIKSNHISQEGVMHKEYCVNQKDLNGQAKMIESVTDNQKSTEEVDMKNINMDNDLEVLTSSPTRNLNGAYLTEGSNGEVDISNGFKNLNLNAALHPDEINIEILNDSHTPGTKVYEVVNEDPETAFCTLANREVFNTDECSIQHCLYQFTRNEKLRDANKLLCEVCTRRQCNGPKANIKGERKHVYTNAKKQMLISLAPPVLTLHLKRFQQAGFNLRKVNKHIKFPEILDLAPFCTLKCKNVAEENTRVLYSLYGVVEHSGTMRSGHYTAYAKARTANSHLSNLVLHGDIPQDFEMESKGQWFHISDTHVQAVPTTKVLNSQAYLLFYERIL

UCHL1, sequence (P09936 whole entry, looked up): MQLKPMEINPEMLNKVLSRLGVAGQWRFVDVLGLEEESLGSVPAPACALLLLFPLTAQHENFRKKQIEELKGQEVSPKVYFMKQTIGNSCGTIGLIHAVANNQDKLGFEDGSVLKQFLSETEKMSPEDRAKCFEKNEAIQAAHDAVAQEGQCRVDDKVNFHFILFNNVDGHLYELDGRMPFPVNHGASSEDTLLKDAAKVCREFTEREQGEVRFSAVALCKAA
USP10, sequence (Q14694 whole entry): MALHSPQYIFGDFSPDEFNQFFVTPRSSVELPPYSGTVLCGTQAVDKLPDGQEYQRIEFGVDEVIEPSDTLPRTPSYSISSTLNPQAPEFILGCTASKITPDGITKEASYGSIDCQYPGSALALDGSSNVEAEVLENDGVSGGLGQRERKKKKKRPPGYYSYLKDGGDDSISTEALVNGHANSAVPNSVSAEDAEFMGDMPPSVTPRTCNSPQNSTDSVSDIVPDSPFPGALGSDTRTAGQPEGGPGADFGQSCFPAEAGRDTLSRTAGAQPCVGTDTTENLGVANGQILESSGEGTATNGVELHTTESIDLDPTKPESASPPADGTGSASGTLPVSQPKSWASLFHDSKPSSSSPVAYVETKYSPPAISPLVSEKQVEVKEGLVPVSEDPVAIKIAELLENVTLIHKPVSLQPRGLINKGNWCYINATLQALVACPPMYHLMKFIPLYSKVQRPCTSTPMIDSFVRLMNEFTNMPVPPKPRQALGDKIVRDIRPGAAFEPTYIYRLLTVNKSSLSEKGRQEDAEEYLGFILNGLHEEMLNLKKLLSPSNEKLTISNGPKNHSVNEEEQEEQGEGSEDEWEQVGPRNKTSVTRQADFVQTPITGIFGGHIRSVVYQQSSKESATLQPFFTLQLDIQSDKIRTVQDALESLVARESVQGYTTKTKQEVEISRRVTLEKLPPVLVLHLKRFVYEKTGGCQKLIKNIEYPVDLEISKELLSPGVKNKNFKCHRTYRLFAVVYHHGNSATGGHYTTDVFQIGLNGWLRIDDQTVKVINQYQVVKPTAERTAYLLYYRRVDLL

In the case of `O=C(CCl)N1CCCCCC1c1ncon1` (stereo not given), the “log2 ratio of Biotin-Ahx-Ub-VS probe labelling” value (“log2 ratio” below) in the test with OTUD6B is -0.149; with OTUD7B, -0.512; with PRPF8, -0.173; with PSMD7, -0.174; with UCHL1 it was -1.82 (active); in the test with UCHL3 it was 0.279. Moreover, the “log2 ratio” value with UCHL5 was -0.229; with USP10 it was -0.0372; with USP15, -0.142; in the test with USP16 it was -0.0478.

Regarding `CN(Cc1nc2ccccc2[nH]1)C(=O)CCl.Cl`, the “log2 ratio” value is -0.0126 with OTUD6B; -0.039 in the test with OTUD7B; 0.00724 in the test with PRPF8; -0.142 with PSMD7; 0.185 with UCHL1; 0.504 in the test with UCHL3. For the same compound, the “log2 ratio” value is -0.121 in the test with UCHL5, -0.14 in the test with USP10, -0.17 with USP15 and -0.572 with USP16.

`CC1CCc2onc(CNC(=O)CCl)c2C1` (stereo not given): the “log2 ratio” value with OTUD6B is -0.0903; in the test with OTUD7B, -0.588; with PRPF8, -0.225; with PSMD7 it was -0.0595; with UCHL1 it was -1.33 (active); with UCHL3 it was 0.123. Moreover, the “log2 ratio” value in the test with UCHL5 is -0.175; with USP10 it was -0.0579; with USP15, -0.0914; with USP16 it was 0.406.

Regarding `O=C(CCl)Nc1cc2c(cc1Cl)OCCO2`, the “log2 ratio” value in the test with OTUD6B is -0.0652; with OTUD7B, -0.567; with PRPF8, 0.0189; with PSMD7 it was -0.149; in the test with UCHL1, -1.2 (active); with UCHL3, 0.196. The “log2 ratio” value in the test with UCHL5 is -0.407; in the test with USP10, -0.000247; with USP15 it was -0.202; with USP16 it was 0.406.
